# Reference: ChEMBL document CHEMBL3433997, “St. Jude Leishmania screening dataset” (2016)
# Key:
# Assay type in all cases: functional
# [1] = molecular target: Solute carrier family 2, facilitated glucose transporter member 1 (Homo sapiens) (UniProt P11166); assay: ST_JUDE_LEISH: Cytotoxicity at 2uM final concentration against transgenic Leishmania Mexicana promastigotes LmGLUT1 that are glucose transport deficient and complemented with the human glucose transporter GLUT1. Activity is measured by DNA content using SYBR green in vitro
# Solute carrier family 2, facilitated glucose transporter member 1 (Homo sapiens), sequence (P11166 whole entry): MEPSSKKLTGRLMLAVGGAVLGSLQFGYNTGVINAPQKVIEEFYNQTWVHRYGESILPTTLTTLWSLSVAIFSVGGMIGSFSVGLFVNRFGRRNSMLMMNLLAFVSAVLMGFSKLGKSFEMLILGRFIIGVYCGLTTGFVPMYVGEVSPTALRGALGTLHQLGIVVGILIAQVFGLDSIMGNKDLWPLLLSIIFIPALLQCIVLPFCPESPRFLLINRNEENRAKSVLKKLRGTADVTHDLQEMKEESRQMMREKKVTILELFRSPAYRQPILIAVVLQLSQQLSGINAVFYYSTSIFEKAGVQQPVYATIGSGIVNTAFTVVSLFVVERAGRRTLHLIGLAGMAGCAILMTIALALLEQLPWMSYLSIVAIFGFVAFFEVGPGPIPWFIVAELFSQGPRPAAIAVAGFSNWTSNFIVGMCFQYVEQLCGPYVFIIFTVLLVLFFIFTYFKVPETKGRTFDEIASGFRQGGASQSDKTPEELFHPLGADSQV
# [2] = molecular target: Hexose transporter 1 (Plasmodium falciparum) (UniProt O97467); assay: ST_JUDE_LEISH: Cytotoxicity at 2uM final concentration against transgenic Leishmania Mexicana promastigotes LmPfHT that are glucose transport deficient and complemented with the Plasmodium falciparum hexose transporter. Activity is measured by DNA content using SYBR green in vitro
# [3] = molecular target: Glucose transporter (Leishmania mexicana) (UniProt O61059); assay: ST_JUDE_LEISH: Cytotoxicity at 2uM final concentration against transgenic Leishmania Mexicana promastigotes LmGT2 that are glucose transport deficient and complemented with the L. Mexicana glucose transporter 2. Activity is measured by DNA content using SYBR green in vitro
Structure (SMILES),inhibition [1],inhibition [2],inhibition [3]
O=c1cc(NCCCNCc2cn(S(=O)(=O)c3ccccc3)c3ccccc23)[nH]c2ccccc12,-0.4%,-0.55%,-0.88%
CC(=O)Nc1ccc(CN(C)C2CCN(c3cc(NC(=O)c4cccc(C)c4)ccn3)CC2)cc1,2.4%,3.41%,2.5%
Cn1cncc1CCN(Cc1ccc(-c2ccc(C(F)(F)F)cc2)cc1)C(=O)Cn1c(CCc2cccc(F)c2F)cc(=O)c2cccnc21,1.83%,2.38%,-0.14%
Cc1noc(-c2ccc3c(c2)CCN(CCC2CCC(NC(=O)/C=C/c4ccc(F)cc4)CC2)CC3)n1 (stereo not drawn),0.93%,-1.07%,-0.23%
CC(C)(C)OC(=O)c1c(NC(=O)/C=C/c2ccc(O)c(O)c2)sc2c1CCCC2,-1.88%,-1.04%,-0.95%
O=C(Nc1ccc(C(=O)N2CCN(CCN3CCN(c4cccc(C(F)(F)F)c4)CC3)CC2)cc1)c1cc(Cl)cc(Cl)c1,3.84%,0.79%,2.52%
CCc1ccc(-n2c(=O)c3cccnc3n2CC(=O)NC2CCCC2)cc1,1.13%,-0.35%,-1.74%
COc1ccc2ncc(F)c(CCN3CC(O)C(CNCc4ccc5c(c4)OCCO5)C3)c2n1 (stereo not drawn),6.54%,4.38%,-0.93%
CN(C)CCOc1ccc(-n2c(-c3nonc3N)nc3cncc(-c4ccc(F)cc4)c32)cc1,3.17%,3.94%,2.52%
CC(C)(C)c1ccc(Cc2cccc3nc(N)nc(N)c23)cc1,21%,16.4%,11.4%
CC(C)[C@H](NCC(=O)c1ccccc1)C(=O)O,-0.14%,0.65%,-0.17%
O=C(Nc1cccc(CN2CCCN(Cc3cccc(O)c3)CC2)c1)c1ccc(-c2ccccc2)cc1,-3.92%,-2.77%,-0.17%
COc1ccccc1C(C)NCC(=O)Nc1ccccc1Sc1ccccc1 (stereo not drawn),0.18%,0.01%,1.44%
O=c1cc(NCCCNCc2[nH]c3cc(Cl)cc(Cl)c3c2Cn2cccn2)[nH]c2ccccc12,0.47%,-1.31%,1.93%
COc1ccc2nccc([C@@H](O)CN3CCC(NCc4nc5c(cc4F)SCC(=O)N5)C(F)C3)c2c1 (stereo partly drawn),5.83%,3.21%,4.51%
c1ccc(Oc2ccc(Nc3ccnc4cc(-c5csc(CN6CCCCC6)n5)ccc34)cc2)nc1,0.24%,1.27%,0.89%
CCCc1ccc(C(=O)N2C(c3nccs3)C(C(N)=O)CC2(CC(C)C)C(=O)O)cc1 (stereo not drawn),1.38%,2.07%,0.37%
CC(C)(C)CNc1noc(-c2sccc2Br)n1,-0.27%,-0.43%,-0.7%
CN(c1ccc(NC(=O)Nc2cc(C(F)(F)F)ccc2F)cc1)c1ccnc(NCCN2CCOCC2)n1,7.88%,18.5%,0.14%
Cc1nc(SCC(=O)N2CCCC2=O)c2c(C)c(C)sc2n1,8.94%,8.95%,6.78%
N#Cc1ccc2c(c1)CN(C1CCC(NC(=O)c3cc(-c4ccc(Cl)cc4)cs3)CC1)CCC2 (stereo not drawn),3.29%,0.21%,1.7%
COc1ccc2nccc([C@@H](O)CN3CCC(NCc4nc5ccccc5s4)CC3)c2c1,4.29%,6.41%,-0.69%
COc1ccc(CNC(=O)C2Cc3ccccc3CN2Cc2ccc3ccccc3c2)cc1 (stereo not drawn),2.51%,1.12%,-0.58%
Cc1cc(-c2cccc(CNCc3ccccc3)c2)ccc1S(=O)(=O)NCCN1CCCC1,6.02%,8.53%,5.69%

Structure (SMILES),inhibition [1],inhibition [2],inhibition [3]
c1cc(-c2ccc(CNCc3ccsc3)cc2)cc(-c2nc3ccccc3[nH]2)c1,1.08%,3.56%,-2.01%
COc1ccc2nccc([C@@H](O)CN3CCC(NCC(=O)Nc4cc(F)cc(F)c4)CC3)c2n1,37.8%,47.2%,58.1%
Cn1cc(C(=O)Nc2cccc(-c3cccc(-c4nc5ccccc5[nH]4)c3)c2)n(C)c1=O,4.31%,2.7%,2.54%
CCCCCOc1ccc(/N=C2\C=C(O)C(=O)c3ccccc32)cc1,1.82%,2.9%,2.17%
O=C(Nc1cccc(CN2CCCN(Cc3ncc[nH]3)CC2)c1)c1ccc2ccccc2c1,-2.43%,-3.48%,1.4%
CN(Cc1cccc(F)c1)C1CCN(c2cc(NC(=O)c3cccc(F)c3)ccn2)CC1,3.06%,3.18%,2.7%
Cc1ccccc1C1CCN(C2CCC(NC(=O)/C=C/c3ccc(F)c(F)c3)CC2)CC1 (stereo not drawn),-1.77%,-1.74%,-1.27%
CCCc1cc2c3c(N)nc(N)nc3ccc2n1CC,6.73%,8.39%,4.29%
Cc1nc(C)c(-c2ccc(Oc3ccc(Cl)cc3Cl)cc2)c(O)c1Br,-1.34%,-0.13%,0.66%
O=C(NC1CCN(Cc2ccccc2)CC1)c1cccc(-c2cc3cc(Cl)c(Cl)cc3[nH]2)c1,2.36%,-1.61%,-0.91%
Cc1ccc(-c2ccc3c(c2)C=C(C(=O)NC2CCN(CCNC(=O)c4cccs4)CC2)CCC3)cc1,8.71%,2.81%,2.25%
CN1CCN(c2ccc(-c3cc(-c4cc(F)c(F)c(F)c4)cnc3N)cc2)CC1,4.36%,1.8%,0.2%
COCCNCc1cccc(C#Cc2cc3ncnc(Nc4ccc(OCc5cccc(F)c5)c(Cl)c4)c3s2)n1,5.28%,5.8%,3.62%
Cn1cncc1C(=O)Nc1ccc(-c2ccc(-c3nc4cc(C(F)(F)F)ccc4[nH]3)cc2)cc1,20.8%,15%,4.64%
Cn1nc(-c2cccc(CNC3CCc4ccccc43)c2)c2cnc(NCCCN3CCCC3)nc21 (stereo not drawn),29.9%,32.6%,25.9%
COc1ccc2nccc([C@@H](O)CN3CCC(NCc4ccc5c(c4)sc(=O)n5C)CC3)c2c1,-0.15%,0.84%,-1.7%
CCOc1ccc2c(=NN=Cc3cccc(Cl)c3)cc(C)[nH]c2c1,8.03%,6.27%,16%
COc1ccc(-c2cccc(NC(=O)c3cccc(Cl)c3)c2)cc1CN1CCCN(C)CC1,11.4%,12%,11.7%
Cc1[nH]c(-c2ccc(F)cc2)cc1C(=O)NC1CCN(Cc2ccccc2)CC1,1.59%,3.23%,-0.98%
Cc1nc(C)c(-c2ccc(Oc3ccc(OC(F)(F)F)cc3)cc2)c(OC(=O)c2ccccc2)c1Cl,2.27%,3.78%,2.37%
COc1cccc(NC(=O)c2cc([N+](=O)[O-])ccc2NC(=O)CN2CCc3ccccc3C2)c1,4.59%,0.9%,4.74%
O=C(/C=C/c1ccc(Cl)c(Cl)c1)NCCCCCN1CCCN(C(=O)Nc2ccc(F)c(Cl)c2)CC1,1.23%,1.72%,3.64%
O=C(Nc1ccc(OC2CCN(Cc3ccco3)CC2)c(Cl)c1)c1ccc2ncccc2c1,4.38%,2.97%,2.34%
COc1cc(C)c(NC(=O)c2cccc3c(=O)c(C)c(-c4ccccc4)oc23)cc1OC,6.49%,-0.38%,-1.52%

Structure (SMILES),inhibition [1],inhibition [2],inhibition [3]
CCOC(=O)c1nc(-c2cccc(F)c2)[nH]c1N,1.32%,0.39%,2.23%
Cc1sc(C)c(C(F)(F)F)c1CNCCCNc1cc(=O)c2ccccc2[nH]1,4.01%,4.67%,4.27%
CN(CCCCCNC(=O)/C=C/c1ccc(Cl)c(Cl)c1)CCc1c[nH]c2ccccc12,20.6%,20%,12.6%
c1cc2[nH]c(CCCCCc3nc4cc(C5=N[C@@H]6CCCC[C@@H]6N5)ccc4[nH]3)nc2cc1C1=N[C@@H]2CCCC[C@@H]2N1,3.32%,2.96%,1.81%
Cc1noc(C)c1-c1cccc(CNCc2cccc(-c3cccc(-c4nc5ccccc5[nH]4)c3)c2)c1,0.14%,1.29%,0.09%
O=c1cc(NCCCNC(c2ccccc2)c2ccc(Cl)c(Cl)c2)[nH]c2ccccc12 (stereo not drawn),-1.95%,-1.47%,-1.3%
CN(C)C(CNC(=O)c1cc(-c2ccncc2)c(-c2cc3ccccc3[nH]2)o1)c1ccccc1 (stereo not drawn),3.53%,2.32%,2.06%
COc1ccc(CNC2CCN(c3ccc(NC(=O)c4cccc(Cl)c4)cc3)CC2)cc1OC,2.25%,1.47%,0.61%
Cc1cccc2nc(-c3ccc(-c4ccc(NC(=O)Nc5ccc(F)c(F)c5F)cc4)cc3)[nH]c12,8.48%,8.02%,7.14%
Cc1cnc(NC(=O)c2cn(-c3ccccc3)nc2-c2cccs2)s1,14.6%,13.2%,13.9%
CC(=O)c1ccc(NC(=O)Nc2ccc(N(C)c3ccnc(NC4CC4)n3)cc2)cc1,-0.95%,-3.95%,0.62%
COc1ccc(C=C2SC(=O)N=C2Nc2ccccc2)c(OC)c1,6.71%,5.61%,2.58%
C[C@H](Cc1ccc(OCCCCCCOc2ccc(C[C@@H](C)N[C@H](C)c3ccccc3)cc2)cc1)NC[C@H](O)c1cccc(Cl)c1,106%,94%,82.4%
C[C@H](Nc1nc(C(Oc2ccccc2)c2ccccc2)nc2[nH]ncc12)c1ccccc1 (stereo partly drawn),3.69%,1.72%,0.54%
CCN(CC)CCOc1c(Cl)cc(Cl)cc1CNCCCNc1cc(=O)c2ccccc2[nH]1,0.34%,1.03%,4.06%
CC(C)CNC(=S)N1CCCN(c2nc3ccc(Cl)cc3s2)CC1,3.18%,2.71%,0.2%
Cc1cc(OCCCN2CCC(NS(=O)(=O)c3cccc(Br)c3)C2)c2ccccc2n1 (stereo not drawn),0.6%,1.51%,1.56%
COc1ccc(Cl)cc1-c1nc(C(=O)NCCN2CCCCC2)c(C)s1,1.59%,2.9%,5.49%
CCOc1ccc(C(C)NC(=O)c2ccc(OC)c(Br)c2)cc1OCC (stereo not drawn),1.14%,-0.71%,-0.9%
COc1ccc(CCNCCCCCCNCCc2ccc(Cl)cc2)c(Cl)c1OC,73.4%,16.7%,102%
Nc1nc(N)c2c3c(ccc2n1)NCCC3,-0.04%,0.47%,-0.59%
COc1ccc(NC(=O)Nc2cccc(-c3cccc(-c4nc5cccc(C)c5[nH]4)c3)c2)cc1,-1.25%,-0.57%,-1.79%
Cc1noc(-c2ccccc2)c1NC(=O)N1CCN(CCCCCCNC(=O)/C=C/c2ccc(Cl)c(Cl)c2)CC1,-2.35%,0.35%,-1.3%
